Assay outcomes (PubChem)
TrxR1 substrate – qHTS Assay for Substrates of Mammalian Selenoprotein Thioredoxin Reductase 1 (TrxR1): qHTS | Thioredoxin reductase 1, cytoplasmic (Rattus norvegicus), O89049 | purified TrxR1 substrate turnover, NADPH consumption readout | Potency, µM (top dose mostly 114 µM), inactives show at the top dose activity change, negative = substrate turnover | actives 0.01% (n = 390,000) | AID 588456, 2011; note: % is set by controls: 0 for no effect and ±100 for the full control effect; nearly all actives have a fitted effect of over 50% in size
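Rat TrxR1, dispensed at 90 nM, was prereduced with 400 uM NADPH (final) for 5 min at ~22 deg C, then incubated with compound 15 min before 400 uM selenite. A first-read NADPH fluorescence drop versus no-compound background flagged substrates.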
Nrf2 activator – qHTS of Nrf2 Activators | AREc32 ARE-luciferase reporter (MCF7-derived line), luminescence, 24 h | Potency, µM (top dose mostly 46.1 µM), for the others: at the highest dose activation, usual class: activators | actives 0.31% (n = 410,000); note: % of control where 0% means no effect; nearly all actives have a fitted effect of over 65% in size
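Steps: seed AREc32_Fluc cells (1000/well, 5% FBS OPTI-MEM); incubate overnight at 37 deg C; add 23 nL compound; incubate 24 hr; add Steady-Glo; hold 30 min RT; read luminescence.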
rTrxR1 inhibitor – qHTS Assay for Inhibitors of Mammalian Selenoprotein Thioredoxin Reductase 1 (TrxR1): qHTS. Thioredoxin reductase 1, cytoplasmic (Rattus norvegicus), O89049. Potency, µM (series often up to 114 µM), for inactives: top-dose activity change, negative = inhibition, actives largely listed as inhibitors. recombinant rTrxR1, NADPH fluorescence consumption, selenite substrate. actives 1% (n = 390,000); note: % is set by controls: 0 for no effect and ±100 for the full control effect; nearly all actives have a fitted effect of over 65% in size
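Rat TrxR1 (90 nM in the dispensed reagent) was pre-reduced with 400 uM NADPH for 5 min at room temperature, then incubated with compound for 15 min. After 400 uM selenite was added, NADPH fluorescence (Ex 340/Em 450 nm) was followed for 8 min.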
GALK inh – qHTS Assay for Inhibitors of Human Galactokinase (GALK) | P51570 | actives 0.007% (n = 270,000) | Potency, µM (top dose mostly 57.5 µM), without a hit: at the top dose activity change, negative = inhibition, hits mostly inhibitors | Purified GALK, Kinase-Glo residual ATP luminescence; note: % is set by controls: 0 for no effect and ±100 for the full control effect
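ATP-depletion format; final 35 uM ATP, 100 uM D-galactose, 5 nM enzyme; pH 8.0 HEPES/Mg2+ buffer; 60 min RT; luminescence read 10 min after detection reagent.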
Nrf2 block – Nrf2 qHTS screen for inhibitors; Potency, µM (highest dose often 46 µM), for the others: top-dose activity change, negative = inhibition, usual class: inhibitors; A549 ARE-Fluc reporter, luciferase luminescence, 18-24 h; actives 2.1% (n = 360,000); note: % is set by controls: 0 for no effect and ±100 for the full control effect; nearly all actives have a fitted effect of over 60% in size
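Quantitative HTS in A549 cells stably bearing an antioxidant response element-firefly luciferase construct. Inhibition of Nrf2-driven transcription was scored by luminescence after 18-24 h of compound exposure at 37 °C.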
A549 tox-1 – Nrf2 qHTS screen for inhibitors: counterscreen for cytotoxicity. actives 0.16% (n = 390,000). AID 504648, 2011. A549 ARE-Fluc cells, CellTiter-Fluor viability, 18-24 h. Potency, µM (titrated, usually from 46 µM), for inactives: top-dose activity change, negative = cytotoxicity, hits mostly inhibitors; note: % is set by controls: 0 for no effect and ±100 for the full control effect
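Cytotoxicity counterscreen: CellTiter-Fluor fluorescence was measured in A549 ARE_Fluc cells after 18-24 h of compound exposure in a concentration series. The subsequent BugLite luminescent read reports ARE-luciferase activity.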
FLuc counter 3 – Nrf2 qHTS screen for inhibitors: Purified Fluc Biochemical Counterscreen for Hit Validation. purified firefly luciferase, luminescence inhibition. Potency, µM (titrated, usually from 57.5 µM), for the others: top-dose activity change, negative = inhibition, usual class: inhibitors. actives 4% (n = 1,400). shares compounds with Nrf2 block; note: % is set by controls: 0 for no effect and ±100 for the full control effect; nearly all actives have a fitted effect of over 65% in size
Target sequence (P08659 whole entry, looked up): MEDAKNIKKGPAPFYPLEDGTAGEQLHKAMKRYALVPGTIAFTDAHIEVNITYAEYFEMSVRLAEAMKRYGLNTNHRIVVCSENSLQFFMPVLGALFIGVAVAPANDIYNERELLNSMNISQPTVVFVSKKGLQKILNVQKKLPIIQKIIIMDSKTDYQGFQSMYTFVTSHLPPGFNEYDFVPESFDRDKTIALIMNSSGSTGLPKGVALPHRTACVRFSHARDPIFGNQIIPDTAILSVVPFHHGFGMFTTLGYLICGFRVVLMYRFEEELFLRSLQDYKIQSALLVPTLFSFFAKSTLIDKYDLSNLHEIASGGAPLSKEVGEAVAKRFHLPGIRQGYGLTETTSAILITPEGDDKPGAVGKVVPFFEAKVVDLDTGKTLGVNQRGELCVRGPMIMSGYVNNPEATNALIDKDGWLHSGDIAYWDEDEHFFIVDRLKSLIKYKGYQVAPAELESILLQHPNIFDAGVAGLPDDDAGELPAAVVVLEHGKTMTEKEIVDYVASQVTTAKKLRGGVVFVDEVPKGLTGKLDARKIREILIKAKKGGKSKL
A549 tox-2 – Nrf2 qHTS screen for inhibitors: A549 ARE-Fluc Cytotoxicity Counterscreen for Hit Validation; Potency, µM (titrated, usually from 46.1 µM), without a hit: at the highest dose activity change, negative = cytotoxicity, hits mostly inhibitors; shares compounds with Nrf2 block; AID 720523, 2013; A549 ARE-Fluc cells, cytotoxicity counterscreen; actives 2% (n = 1,400);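 note: cells exposed to compounds for 18 to 24 hours; % is set by controls: 0 for no effect and ±100 for the full control effect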
ARE-Fluc inh – Nrf2 qHTS screen for inhibitors: Nrf2 A549 ARE-Fluc Confirmation Assay for Hit Validation. actives 74% (n = 1,400). shares compounds with Nrf2 block. Potency, µM (titrated, usually from 46.1 µM), for the others: at the highest dose activity change, negative = inhibition, usual class: inhibitors. A549 ARE-firefly luciferase reporter, luminescence; note: % is set by controls: 0 for no effect and ±100 for the full control effect; nearly all actives have a fitted effect of over 65% in size
* = called active by the depositor; ? = inconclusive; nt = not tested or not shown; [ ] = another dose, or the depositor's remark. The list is not random: actives were taken first. Their share in the collection is about 3%. Calls come from the whole dose curve; as a rule, active = well fitted curve in the direction sought with a large enough effect; inconclusive = small, poorly fitted or top-dose-only effect, or another doubt; inactive = no such curve, though single readings can be large; an effect the other way counts as inactive or inconclusive. Potency is the fitted concentration of half-maximal effect.

SMILES	TrxR1 substrate	Nrf2 activator	rTrxR1 inhibitor	GALK inh	Nrf2 block	A549 tox-1	FLuc counter 3	A549 tox-2	ARE-Fluc inh
COc1ccc(-c2noc(CCCCC(=O)N3CCN(c4cc(C)ccc4C)CC3)n2)cc1	-3%	-1%	0%	nt	3.7µM*	-22%	-21%	-9%	7.3µM*
COc1ccccc1C1C(C(=O)c2cc3ccccc3o2)=C(O)C(=O)N1c1cc(C)on1 (configuration not stated)	-10%	18%	-4%	-1%	-12%	-5%	nt	nt	nt
CCOC(=O)CCNC(=O)N1CCN(S(=O)(=O)c2ccc3c(ccn3C)c2)CC1	-9%[57.1 µM]	-1%	-25%[57.1 µM]	nt	nt	1%	nt	nt	nt
Cc1ccc2c(C(=O)CNc3nccs3)c[nH]c2c1	-1%	nt	1%	nt	nt	nt	nt	nt	nt
CCCCCCOc1ccc(/C(C)=N/NC2=NCCN2)cc1[N+](=O)[O-]	-1%	-5%	17%	-1%	2%	-2%	nt	nt	nt
COc1nc(OC)nc(Oc2ccc(Cl)cc2[N+](=O)[O-])n1	-18%	6%	-35%	-3%	-5%	-2%	nt	nt	nt
CCN(CC)S(=O)(=O)c1ccc(C)c(NC(=S)N2CCN(Cc3ccc4c(c3)OCO4)CC2)c1	-5%[57.1 µM]	0%	-21%[57.1 µM]	2%	6.5µM*	-14%	-1%	1%	10µM*
COC(=O)c1[nH]c2c(c1C)C(=O)CC(c1cc(OC)c(OC)c(OC)c1)C2 (configuration not stated)	-2%	3%	17%	0%	9.2µM*	0%	4%	-6%	?
O=C(Nc1cc(S(=O)(=O)N2CCCCC2)ccc1Cl)c1ccccc1NS(=O)(=O)c1ccc(F)cc1	5%	4%	-15%	-7%	3.7µM*	?	-26%	?	4.6µM*
Cc1ccc(NC(=O)C(Cc2ccccc2)NS(=O)(=O)c2ccc3c(c2)oc(=O)n3C)c(Cl)c1 (configuration not stated)	-5%	0%	-4%	nt	22%	-6%	nt	nt	nt
COc1ccc2[nH]c3c(c2c1)CCN1C(=O)C(CC(=O)NCc2cccc(C(F)(F)F)c2)C[C@H](C(=O)N2CCCCC2)[C@@]31CCc1ccccc1 (some centres not stated)	5%	0%	39%	nt	6.5µM*	-17%	-2%	-27%	21µM*
C(=C\c1ccnc2ccccc12)/c1cc2c3c(c1)CCCN3CCC2	11%[0.0914 µM]	nt	-12%	nt	nt	nt	-25%	-16%	7.3µM*
Cc1cnc2c(C)ccc(C)c2c1/C=C/c1ccc(N(C)C)cc1	-10%	nt	-3%	nt	nt	nt	nt	nt	nt
CCOC(=O)C1=C(CC)OC(N)=C(C#N)C1c1ccc(NC(C)=O)cc1 (configuration not stated)	3%	0%	45µM*	nt	-3%	7%	nt	nt	nt
COc1ccc(C)cc1NC(=O)CSc1ccc(-c2ccccn2)nn1	-1%	6%	3%	-4%	3.7µM*	2%	?	-12%	18µM*
COc1ccc(OC)c(-c2csc(NC(=O)Cc3ccc(OC)c(OC)c3)n2)c1	1%	2%	18%	-4%	?	?	nt	nt	nt
CC(C)(C)OC(=O)CC[C@@H](C(=O)NCCCCCCCCCCC(=O)N1CCN(C(=O)OC(C)(C)C)CC1)n1cc(CCCCCNC(=O)OC(C)(C)C)nn1	5%	5%	12%	nt	?	0%	nt	nt	nt
CC12CC(c3ccccc3O1)N(C(=O)c1ccco1)C(=S)N2c1ccccc1 (configuration not stated)	-7%	0%	-5%	1%	8.2µM*	?	2%	-14%	-16%
Fc1ccccc1CNc1ncnc2sccc12	4%	3%	8%	0%	4.1µM*	-22%	1%	-5%	5.2µM*
CCCc1cc(=O)oc2cc(C)cc(OCC(=O)Nc3ccccn3)c12	17%	29%	27%	-5%	15%	7%	nt	nt	nt
O=C(Cc1ccccc1)Nc1cccc(-c2nnc(-c3ccco3)o2)c1	38%	5%	19%	-8%	?	-10%	nt	nt	nt
Cc1cccc(Cl)c1NC(=O)N1CCCN(c2nc3ccc(Cl)cc3s2)CC1	6%	7%	12%	nt	9.2µM*	?	-16%	-30%	9.2µM*
COC(=O)c1c(C)oc2ccc(N(C(=O)Oc3ccccc3)S(=O)(=O)c3ccc(C(C)(C)C)cc3)cc12	3%	0%	21%	nt	2.3µM*	-2%	2%	-4%	5.2µM*
Cc1nnc(SC(C)C(=O)Nc2ccc(Cl)cn2)n1Cc1ccccc1 (configuration not stated)	-6%	0%	6%	8%	9.2µM*	?	-1%	-2%	?
COc1ccc(OC)c(/C=C/c2ccc3ccccc3[n+]2C)c1	-6%	nt	-16%	nt	nt	nt	-2%	-33%	7.3µM*
O=C(c1cc(COc2cccc3cnccc23)on1)N1CCCC(CCCO)C1 (configuration not stated)	71%	0%	12%	-2%	3.7µM*	-28%	-2%	-13%	2.3µM*
COc1ccc(S(=O)(=O)c2cc3cc(OC)ccc3oc2=O)cc1	10%	12%	33%	nt	9%	-5%	nt	nt	nt
COc1cc(NC(=O)CSc2nccn2C)cc(OC)c1OC	9%	1%	11%	nt	24%	5%	nt	nt	nt
